Assay results published in PubChem BioAssay AID488847 (NMMLSC, 2010).
In all, about 330,000 compounds went through this assay and about 1,900 (0.58%) were called active.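 How the source made its calls: active means inhibition of aptamer binding above 40%, roughly 3 SD of noise, on plates passing a quality check; inactive means the rest.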 The entries come from a sample that favours actives as a whole.

The compounds below were run against Beta-adrenergic receptor kinase 1 (Homo sapiens) (UniProt P25098) (assay: compounds blocking aptamer binding on GRK2 – biochemical, human GRK2, bead flow cytometry, HTS, primary screen (AID 488847;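 further: median bead fluorescence of bound FAM aptamer so fluorescent compounds give negative values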)). Conditions: FAM-aptamer displacement from GRK2, at 10 µM, stronger effect = higher value.
Chain of Beta-adrenergic receptor kinase 1 (Homo sapiens) (P25098 whole entry, looked up): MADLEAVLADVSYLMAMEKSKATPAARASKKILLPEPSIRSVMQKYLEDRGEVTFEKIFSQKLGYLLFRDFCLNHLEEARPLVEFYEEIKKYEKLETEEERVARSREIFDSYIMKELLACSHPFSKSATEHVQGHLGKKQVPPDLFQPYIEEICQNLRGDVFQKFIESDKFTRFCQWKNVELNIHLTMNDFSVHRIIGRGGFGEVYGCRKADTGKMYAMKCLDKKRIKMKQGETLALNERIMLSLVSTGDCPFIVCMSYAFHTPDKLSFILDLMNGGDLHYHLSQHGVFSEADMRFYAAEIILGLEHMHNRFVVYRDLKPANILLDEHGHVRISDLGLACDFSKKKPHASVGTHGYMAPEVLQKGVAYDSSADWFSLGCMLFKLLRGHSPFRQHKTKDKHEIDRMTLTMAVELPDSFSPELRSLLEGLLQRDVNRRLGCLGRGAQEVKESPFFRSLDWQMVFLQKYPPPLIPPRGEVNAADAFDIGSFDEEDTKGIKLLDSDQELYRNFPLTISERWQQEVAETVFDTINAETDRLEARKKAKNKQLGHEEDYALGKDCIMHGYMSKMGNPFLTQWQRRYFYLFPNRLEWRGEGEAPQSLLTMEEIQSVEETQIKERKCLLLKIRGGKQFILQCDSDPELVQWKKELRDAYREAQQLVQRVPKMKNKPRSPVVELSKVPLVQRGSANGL
For `O=C(Nc1ccccc1-c1nc2ccccc2[nH]c1=O)c1cccs1`, the inhibition of aptamer binding was 1% (inactive). In the case of `CC(C)c1ccc(/C=C2\NC(=O)NC2=O)cc1`, the inhibition of aptamer binding is reported as 0% (inactive). In the case of `COCCCNC(=O)CN1CCN(Cc2ccccc2Cl)C1=O`, the inhibition of aptamer binding is reported as 4% (inactive). With `CCCc1noc2c1/C(=N\O)CCC2` the inhibition of aptamer binding was 0% (inactive). In the case of `CONC(=O)c1cc(OCC(F)(F)F)ccc1OCC(F)(F)F`, the inhibition of aptamer binding is reported as 0% (inactive). `CN(CC(=O)N1CCN(c2ccccc2)CC1)S(=O)(=O)c1cccs1` was tested, and the inhibition of aptamer binding was 0% (inactive). With `O=C1CCCN1C(=O)COc1ccc([N+](=O)[O-])cc1` the inhibition of aptamer binding was 1% (inactive). In the case of `COc1cccc(/C=C(/CC(=O)Nc2ccc(N3CCOCC3)cc2)c2nc3ccccc3s2)c1`, the inhibition of aptamer binding is reported as 0% (inactive). `O=c1[nH]nc(Cc2ccccn2)c2ccccc12` was tested, and the inhibition of aptamer binding was 0% (inactive). With `Cc1ccc(C(=O)OCC(=O)N2CC(C)CC(C)C2)cc1S(=O)(=O)N1CCCCC1` (stereo not drawn) the inhibition of aptamer binding was 2% (inactive). `O=C(Oc1ccc2c(c1)CCC2)N1CCOCC1` was tested, and the inhibition of aptamer binding was 0% (inactive). With `Cc1ccc(/C=C2/SC(=S)N(CCC(=O)NCCCN3CCOCC3)C2=O)cc1` the inhibition of aptamer binding was 5% (inactive). `COc1nc(NC2CCCCC2)nc(N2CCCCCC2)n1` was tested, and the inhibition of aptamer binding was 1% (inactive). `CC1CCCCC1NC(=O)CN1CCC(O)(c2ccc3c(c2)OCO3)CC1` (stereo not drawn) was tested, and the inhibition of aptamer binding was 1% (inactive). In the case of `CCN1C(=O)[C@H]2[C@@H](c3ccc(SC4CCCCC4)c(OC)c3)N[C@@](Cc3ccccc3)(C(=O)OC)[C@H]2C1=O`, the inhibition of aptamer binding is reported as 0% (inactive). For `CN(C(=O)CC(NC(=O)c1ccccc1)(c1ccccc1)c1ccccc1)c1ccccc1`, the inhibition of aptamer binding was 1% (inactive). With `Cc1ccc(S(=O)(=O)NCCSC(C)(C)C)cc1` the inhibition of aptamer binding was 1% (inactive). `CN(CC(=O)O)C(=O)c1ccccc1` was tested, and the inhibition of aptamer binding was 1% (inactive). `CC(=O)c1c(C)[nH]c(C(=O)N2CCN(S(=O)(=O)c3ccc(F)c(F)c3)CC2)c1C` was tested, and the inhibition of aptamer binding was 1% (inactive). `COC(=O)c1ccc(S(=O)(=O)NCc2ccccc2)n1C` was tested, and the inhibition of aptamer binding was 2% (inactive). With `CC(OC(=O)/C=C/c1ccccc1)C(=O)NC1CCCCC1C` (stereo not drawn) the inhibition of aptamer binding was 0% (inactive). In the case of `CSc1nnc(SCc2nc3sc(C(=O)O)c(C)c3c(=O)[nH]2)s1`, the inhibition of aptamer binding is reported as 13% (inactive). For `O=C(NNC(=S)NC1CC2CCC1C2)c1ccc(Cl)cc1` (stereo not drawn), the inhibition of aptamer binding was 2% (inactive). In the case of `COc1cc(C)ccc1OCC(=O)OCC(=O)c1ccc[nH]1`, the inhibition of aptamer binding is reported as 0% (inactive). In the case of `CC(Sc1nnc(-c2ccccc2F)n1C1CC1)C(N)=O` (stereo not drawn), the inhibition of aptamer binding is reported as 0% (inactive). With `O=C(c1ccc(F)cc1)N1CCCC(C(=O)N2CCCCC2)C1` (stereo not drawn) the inhibition of aptamer binding was 1% (inactive). For `CN=C(Nc1cccc(S(=O)(=O)N2CCOCC2)c1)c1ccccc1`, the inhibition of aptamer binding was 79% (active). With `Cn1c(=O)c2c(nc(N3CCOCC3)n2CCNC2=NCCC2)n(C)c1=O` the inhibition of aptamer binding was 83% (active). In the case of `CC(=O)N1CC[n+]2c(-c3ccc([N+](=O)[O-])cc3)csc21`, the inhibition of aptamer binding is reported as 92% (active). `CC[C@@H](C)[C@@H]1CN([C@@H](C)CN2CCC[C@H]2CN2C(N)=NC[C@H]2C(C)C)C(=N)N1CCc1ccc(Cl)c(Cl)c1` was tested, and the inhibition of aptamer binding was 0% (inactive). `Cc1ccc(OCCNC(=O)CCNS(=O)(=O)c2ccc(Br)cc2)cc1` was tested, and the inhibition of aptamer binding was 1% (inactive). `CCN1C(=O)/C(=C\N2CCN(c3cccc(Cl)c3)CC2)SC1=S` was tested, and the inhibition of aptamer binding was 3% (inactive). In the case of `Cc1cccc(Cn2c(N3CCN(c4ccccc4)CC3)nc3c2c(=O)n(C)c(=O)n3C)c1`, the inhibition of aptamer binding is reported as 0% (inactive). For `Cc1nc(Nc2ccc(S(=O)(=O)N3CCCC3)cc2)c2nnn(Cc3ccccc3)c2n1`, the inhibition of aptamer binding was 0% (inactive). For `N/C(=N\OC(=O)CCC1CCCCC1)c1ccccn1`, the inhibition of aptamer binding was 0% (inactive). For `Cc1ccn2cc(C(=O)NC3CCN(Cc4ccccc4)CC3)nc2c1`, the inhibition of aptamer binding was 0% (inactive). With `COc1ccccc1OCCNC(=O)c1cc([N+](=O)[O-])cc([N+](=O)[O-])c1` the inhibition of aptamer binding was 0% (inactive). For `O=C(C1CCC1)N1CCc2cc(S(=O)(=O)NCc3cccnc3)ccc21`, the inhibition of aptamer binding was 0% (inactive). With `CCOC(=O)C1CCN(C(c2cc3cc(C)cc(C)c3[nH]c2=O)c2nnnn2C2CCCCC2)CC1` (stereo not drawn) the inhibition of aptamer binding was 0% (inactive). `CC(=O)c1ccc(N2CCN(C(=O)c3ccc4nc[nH]c4c3)CC2)cc1` was tested, and the inhibition of aptamer binding was 66% (active). For `CSc1nc2ccccc2c(=O)n1Cc1ccc(F)cc1`, the inhibition of aptamer binding was 76% (active). With `O=C(c1ccc(Cl)cc1)c1ccc(OCC(O)CN2CCCCC2)cc1` (stereo not drawn) the inhibition of aptamer binding was 43% (active). For `CCCC/S(C)=N/S(=O)(=O)c1ccc(C)cc1` (stereo not drawn), the inhibition of aptamer binding was 1% (inactive). For `CC(c1nnc(SCC(=O)Nc2sccc2C#N)n1-c1ccc(Cl)cc1)N(C)C` (stereo not drawn), the inhibition of aptamer binding was 0% (inactive). In the case of `Cc1ccc(C)c(S(=O)(=O)N2CCN(c3ncnc4sccc34)CC2)c1`, the inhibition of aptamer binding is reported as 2% (inactive). `CC1(c2ccccc2)CC(C)(C)N(C(=O)c2cc([N+](=O)[O-])cc([N+](=O)[O-])c2)c2ccccc21` (stereo not drawn) was tested, and the inhibition of aptamer binding was 0% (inactive). With `Cc1cc2c(cc1S(=O)(=O)CCC(=O)NCc1ccccc1)OCC(=O)N2` the inhibition of aptamer binding was 2% (inactive). In the case of `COc1cccc(OC)c1C(=O)Nc1ccc(Cc2ccncc2)cc1`, the inhibition of aptamer binding is reported as 55% (active). In the case of `Cc1cccc(OCC(O)CN2CCN(S(=O)(=O)c3ccc(C)cc3C)CC2)c1` (stereo not drawn), the inhibition of aptamer binding is reported as 1% (inactive). `CCC1(C(=O)c2ccccc2)C(c2cccc([N+](=O)[O-])c2)C1(C(=O)OC)C(=O)OC` (stereo not drawn) was tested, and the inhibition of aptamer binding was 0% (inactive). In the case of `COc1ccc(CN2C3CCCC2CC(NC(=O)c2cccc(F)c2)C3)cc1` (stereo not drawn), the inhibition of aptamer binding is reported as 0% (inactive). With `CC(C)CN(C(=O)COC(=O)c1ccc(Cl)c(N)c1)c1c(N)n(Cc2ccccc2)c(=O)[nH]c1=O` the inhibition of aptamer binding was 1% (inactive). For `COc1ccc(S(=O)(=O)N2CN(CCc3ccc(OC)c(OC)c3)c3nc4ccccc4nc32)cc1`, the inhibition of aptamer binding was 3% (inactive). For `C/C=C(/C)C(=O)Nc1cccc(C2=NOC3(C2)C[C@@H](C(N)=O)N(C(=O)C2(C)CC2)C3)c1` (stereo partly drawn), the inhibition of aptamer binding was 1% (inactive). In the case of `Cc1cccc(C(=O)OCC(=O)Nc2sc3c(c2C#N)CCC3)c1`, the inhibition of aptamer binding is reported as 6% (inactive). In the case of `COc1cccc(C2SCC(=O)N2c2cccc(C)c2)c1OC` (stereo not drawn), the inhibition of aptamer binding is reported as 2% (inactive). `COC(=O)c1ccc(C)c(NC(=O)C2CC(=O)N(C3CCCC(C)C3C)C2)c1` (stereo not drawn) was tested, and the inhibition of aptamer binding was 63% (active). In the case of `CCCc1nc2ccccc2c(C(=O)OCc2nnc(-c3cc(OC)c(OC)c(OC)c3)o2)c1CC`, the inhibition of aptamer binding is reported as 41% (active). In the case of `O=C(COC(=O)CSc1ccccc1)Nc1ccc(F)cc1F`, the inhibition of aptamer binding is reported as 3% (inactive). `Cc1nn(Cc2ccc(F)cc2)c(C)c1NC(=O)c1cccnc1Cl` was tested, and the inhibition of aptamer binding was 5% (inactive). `COc1cc(/C=N/NC(=O)c2ccc(N3CCCC3=O)cc2)ccc1O` was tested, and the inhibition of aptamer binding was 49% (active). `C=CCSc1nc2c(c(=O)[nH]1)C(C(C)C)C(C#N)=C(N)O2` (stereo not drawn) was tested, and the inhibition of aptamer binding was 2% (inactive). `C=CC[C@@H](CC(=O)N[C@H](CO)Cc1ccccc1)C(=O)N[C@H](C)COC(=O)[C@@H](CC=C)Cc1ccc(F)cc1` was tested, and the inhibition of aptamer binding was 26% (inactive). In the case of `O=C(CCS(=O)(=O)c1ccc(Br)cc1)NCCc1ccc(Cl)cc1`, the inhibition of aptamer binding is reported as 49% (active). With `OC(COc1ccc2c(c1)CCC2)CN1CCN(c2cccc(Cl)c2)CC1` (stereo not drawn) the inhibition of aptamer binding was 0% (inactive). With `O=C(CSc1nc2ccccc2c(=O)n1-c1ccc(F)cc1)NC1CC1` the inhibition of aptamer binding was 0% (inactive). In the case of `CC(=O)Oc1ccccc1C(=O)Nc1ncc([N+](=O)[O-])s1`, the inhibition of aptamer binding is reported as 5% (inactive). With `O=C(NCc1cccc(Cl)c1)C1CCN(c2nnc(N3CCCC3=O)s2)CC1` the inhibition of aptamer binding was 0% (inactive). In the case of `Cc1ccc2c(c1)C1CN(C)CCC1N2S(=O)(=O)c1ccc(Oc2ccc([N+](=O)[O-])cc2)cc1` (stereo not drawn), the inhibition of aptamer binding is reported as 0% (inactive). `CCOc1ccc(-n2c(SCC(=O)Nc3ccc(OC)cc3)nc3sc4c(c3c2=O)CCN(C)C4)cc1` was tested, and the inhibition of aptamer binding was 0% (inactive). `C=CC1=C(C(=O)O)N2C(=O)[C@@H](NC(=O)/C(=N/OCC(=O)O)c3csc(N)n3)[C@H]2SC1` was tested, and the inhibition of aptamer binding was 0% (inactive). `CCOC(=O)c1sc2nc(CSc3ccccc3)[nH]c(=O)c2c1C` was tested, and the inhibition of aptamer binding was 75% (active). In the case of `COc1ccc(-c2ocnc2C(=O)Nc2ccc3c(c2)CCC3)cc1`, the inhibition of aptamer binding is reported as 8% (inactive). In the case of `COc1cc(C(=O)N(Cc2ccc(N(C)C)cc2)C2CCS(=O)(=O)C2)cc(OC)c1OC` (stereo not drawn), the inhibition of aptamer binding is reported as 0% (inactive). For `CCOc1ccccc1C(=O)NCc1ccco1`, the inhibition of aptamer binding was 50% (active). In the case of `O=C(CCC(=O)N/N=C/c1ccc(Br)o1)N/N=C/c1ccc(Br)o1`, the inhibition of aptamer binding is reported as 13% (inactive). `CCOc1ccc(OCC)c(NC(=O)CCS(=O)(=O)c2ccc(C)cc2)c1` was tested, and the inhibition of aptamer binding was 0% (inactive). `Cc1nnc(NC(=O)CCC(=O)N2CCC(C)CC2)s1` was tested, and the inhibition of aptamer binding was 2% (inactive). With `CCCCN(CC)C(=O)c1ccc2c(c1)OCO2` the inhibition of aptamer binding was 3% (inactive). In the case of `O=C(NNc1ncnc2c1cnn2-c1ccccc1)c1ccco1`, the inhibition of aptamer binding is reported as 97% (active). In the case of `O=C(c1cnn(-c2ccc(Cl)cc2)c1)c1ccccc1O`, the inhibition of aptamer binding is reported as 47% (active). With `O=C(NC1C2CC3CC(C2)CC1C3)c1ccc(N2CCNCC2)c([N+](=O)[O-])c1` (stereo not drawn) the inhibition of aptamer binding was 98% (active). In the case of `Cc1ccc(NC(=O)COC(=O)CNC(=O)c2ccc(Cl)cc2Cl)cc1S(=O)(=O)N1CCOCC1`, the inhibition of aptamer binding is reported as 2% (inactive). With `O=C(CNC(c1ccccc1)c1ccccc1)Nc1ccc(F)cc1` the inhibition of aptamer binding was 1% (inactive). With `COc1cc(OC)cc(C(=O)Nc2nnc(SCC(=O)NCC3CCCO3)s2)c1` (stereo not drawn) the inhibition of aptamer binding was 0% (inactive). For `O=C1[C@@H]2C(c3cccnc3)=NO[C@@H]2C(=O)N1c1ccc(Cl)cc1Cl`, the inhibition of aptamer binding was 4% (inactive). With `CC(C)(C)NC(=O)Cn1nnc(-c2ccccc2Cl)n1` the inhibition of aptamer binding was 2% (inactive). `O=C(Nc1ccc(-c2nnc(-c3ccccc3)o2)cc1)c1ccc(Br)o1` was tested, and the inhibition of aptamer binding was 92% (active). With `CC(C)CNC(=S)NNC(=O)c1ccccc1OC(F)F` the inhibition of aptamer binding was 0% (inactive). With `O=C(COC(=O)c1ccccc1)Nc1cccc(S(=O)(=O)N2CCOCC2)c1` the inhibition of aptamer binding was 1% (inactive). `CCn1c(CNC(=O)c2ccccc2)nnc1SCC(=O)N1CCN(c2ccccc2)CC1` was tested, and the inhibition of aptamer binding was 0% (inactive). `O=C(C1CCCN(S(=O)(=O)c2ccc([N+](=O)[O-])cc2)C1)N1CCCCC1` (stereo not drawn) was tested, and the inhibition of aptamer binding was 53% (active). With `CCN1CCN(CC(=O)Nc2sc3c(c2C#N)CCC3)CC1` the inhibition of aptamer binding was 0% (inactive).
